Laboratory results published in PubChem BioAssay.

tested on: Sam68 (KHDRBS1); test: compounds binding KHDRBS1 protein – biochemical, small-molecule microarray, 635 nm fluorescence, primary screen (AID 1125); settings: higher = more signal;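 note: score merges 667 nm channel intensity with signal to noise over triplicate slides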

Question: `C=C(COC)/C(=C/C[C@H](OC(=O)c1ccncc1)c1ccc(OCCO)cc1)c1cnc2ccccc2c1` was tested. Which composite z-score did it give?
Answer: The composite z-score was 1.29.

Question: With `COc1ccc(C#Cc2ccc3c(c2)[C@]2(C(=O)N3)[C@H](c3ccccc3OCCO)N3[C@H](c4ccccc4)[C@H](c4ccccc4)OC(=O)[C@H]3[C@@H]2C(=O)O)cc1` as the compound, how does the composite z-score read?
Answer: Its composite z-score is 1.3.

Question: How did the composite z-score turn out when `C=CC[C@]1(C(=O)N2CCCCC2)N=C(c2ccc(OCCCO)cc2)O[C@H]1c1ccccc1` was run?
Answer: Its composite z-score is 1.31.

Question: With `COCCOC(=O)N1C(=O)[C@@]2(c3cc(C#Cc4ccc(OC)cc4)ccc31)[C@H](C(N)=O)[C@H]1C(=O)O[C@H](c3ccccc3)[C@H](c3ccccc3)N1[C@@H]2c1ccccc1OCCO` as the compound, how does the composite z-score read?
Answer: The composite z-score was 1.3.

Question: `O=C1OCCC/C=C\[C@H]2OC34C=CCN(Cn5nnc6ccccc65)C(=O)[C@H]3N(CCO)C(=O)[C@@H]4C12` (some centres undefined) was tested. Which composite z-score did it give?
Answer: Its composite z-score is -0.642.

Question: For `C=CCN1C(=O)[C@@]2(O[C@@H](CCO)[C@H]([Si](C)(C)c3ccc(OC)cc3)[C@H]2C)c2cc(NC(=O)c3ccc(OC)cc3)ccc21`, which composite z-score is on record?
Answer: Its composite z-score is 1.18.

Question: With `COc1ccc(C(O)C2C=CC3C(=O)N(c4ccccc4)C(=O)C3N2Nc2ccccc2F)cc1OCc1ccccc1` (centres undefined) as the compound, how does the composite z-score read?
Answer: The composite z-score was 1.31.

Question: With `CCCCCN1CC=CC23O[C@@H]4/C=C\CCCOC(=O)C4[C@H]2C(=O)N(CCCO)[C@@H]3C1=O` (some centres undefined) as the compound, how does the composite z-score read?
Answer: Its composite z-score is 0.798.

Question: Which composite z-score does the source give for `CN(C)C(=O)[C@@]1(Cc2ccccc2)N=C(c2ccc(OCCCO)cc2)O[C@H]1c1ccccc1N=[N+]=[N-]` here?
Answer: Its composite z-score is 1.29.

Question: For `O=C1OCC=C[C@H]2OC34C=CCN(CCN5CCOCC5)C(=O)[C@H]3N(CCCO)C(=O)[C@@H]4[C@@H]12` (some centres undefined), which composite z-score is on record?
Answer: The composite z-score was 0.356.

Question: For `CN(C)C(=O)[C@]1(Cc2ccccc2N=[N+]=[N-])N=C(c2ccc(OCCCO)cc2)O[C@@H]1c1ccccc1`, which composite z-score is on record?
Answer: Its composite z-score is 1.31.

Question: `COc1ccc(C(=O)Nc2ccc(CN3C(=O)[C@@]4(O[C@@H](CCO)[C@H]([Si](C)(C)c5ccc(OC)cc5)[C@H]4C)c4ccccc43)cc2)cc1` was tested. Which composite z-score did it give?
Answer: Its composite z-score is 1.3.

Question: How did the composite z-score turn out when `CCOC(=O)C[C@H]1[C@H](OC(=O)Cc2ccc3c(c2)OCO3)[C@@H](NC(=O)c2ccc3ccccc3c2)c2cc(OCCCO)ccc2N1C(=O)c1ccccc1` was run?
Answer: The composite z-score was 1.09.

Question: With `COc1ccc(C(=O)O[C@H]2CC[C@]3(C)C4=C(CCC3C2(C)C)[C@]2(C)CC[C@H]([C@H](C)CCCC(C)C)[C@@]2(C)CC4)cc1` (some centres undefined) as the compound, how does the composite z-score read?
Answer: Its composite z-score is 0.154.

Question: Which composite z-score does the source give for `CN1C(=O)[C@]2(Cc3ccccc3)N=C(c3ccc(OCCCO)cc3)O[C@@H]2c2ccccc21` here?
Answer: The composite z-score was 1.29.

Question: With `COc1ccc(CCNC(=O)[C@@]2(C)c3ccccc3C(=O)N(Cc3cc(F)cc(C(F)(F)F)c3)[C@H]2c2ccc(CO)cc2)cc1` as the compound, how does the composite z-score read?
Answer: The composite z-score was -0.342.

Question: Which composite z-score does the source give for `COc1ccc(C(O)C2C=CC3C(=O)NC(=O)C3N2Nc2ccccn2)cc1` (centres undefined) here?
Answer: Its composite z-score is -0.183.

Question: `CN(C)CCCC[C@@H]1NC(=O)[C@H]2C[C@@H](C(=O)NCCCCCNC(=O)CS)[C@@H](c3cccc(OCCO)c3)N2C1=O` was tested. Which composite z-score did it give?
Answer: Its composite z-score is 1.03.

Question: How did the composite z-score turn out when `COC(=O)[C@@]1(Cc2ccc(OC)cc2)[C@H]2c3cc(C(=O)N(C)C)n(Cc4cccc5ccccc45)c3C[C@H]2CN1C(=O)c1ccccc1` was run?
Answer: The composite z-score was 0.432.

Question: Which composite z-score does the source give for `C#CCN(Cc1ccccc1Br)C(/C=C/c1ccccc1)CO` (centres undefined) here?
Answer: Its composite z-score is -0.271.

Question: With `COCCOC(=O)N1C(=O)[C@@]2(c3cc(C#CCCO)ccc31)[C@H](C(=O)Nc1nc3ccccc3s1)[C@H]1C(=O)O[C@H](c3ccccc3)[C@H](c3ccccc3)N1[C@@H]2c1ccc(OCCO)cc1` as the compound, how does the composite z-score read?
Answer: Its composite z-score is 1.28.

Question: With `CCOC(=O)C[C@H]1[C@H](OC(=O)c2ccc(C(=O)c3ccccc3)cc2)[C@@H](NC(=O)c2ccc(-c3ccccc3)cc2)c2cc(OCCCO)ccc2N1C(=O)c1ccccc1` as the compound, how does the composite z-score read?
Answer: Its composite z-score is 1.31.

Question: Which composite z-score does the source give for `COc1ccc([Si](C)(C)[C@@H]2[C@@H](CC(=O)N3Cc4ccccc4C[C@H]3CO)O[C@]3(C(=O)N(C)c4c(Br)cc(C)cc43)[C@H]2C)cc1` here?
Answer: The composite z-score was 1.31.

Question: `O=C1OCCC=C[C@H]2OC34C=CCN(CCN5CCOCC5)C(=O)[C@H]3N(CCCCCCO)C(=O)[C@@H]4C12` (some centres undefined) was tested. Which composite z-score did it give?
Answer: The composite z-score was -0.614.
